High-throughput results from PubChem.
TDP1 cell noCPT – qHTS for Inhibitors of human tyrosyl-DNA phosphodiesterase 1 (TDP1): qHTS in cells in absence of CPT; DT40 Tdp1-/- hTDP1 cells, no CPT, ATP luminescence, 48 h; Potency, µM (doses to about 46.2 µM), most hits filed as inhibitors; 15% of 420,000 active; AID 686978, 2013; also: nearly all actives have a fitted effect of over 55% in size
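DT40 Tdp1-/-;hTDP1 cells, no CPT (DMSO vehicle only), 400 cells/well; compounds pin-transferred; ≥48 hr, 37 °C; CellTiter-Glo 30 min RT dark, luminescence read.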
IL1B secr inh – inhibitors of inflammasome signaling (IL-1 beta secretion); AID 743279; THP-1 LPS/ATP IL-1B secretion, AlphaLISA, 16 h; hits give low values; 4.7% of 360,000 active; activity change, % at 57.5 µM; in the data active = activity change below about -50%; inconclusive = mostly about -30% to -49%
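THP-1 cells pretreated 1 hr with compounds (up to 57.5 uM final), then stimulated with LPS (250 ng/mL final) plus ATP (1.25 mM final); secreted IL-1B measured by AlphaLISA after 16 hr, decreased signal indicating inhibition.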
HepG2 viability – counter-screen for TGF-b inhibitors: cytotoxicity in HepG2 cells; 0.76% of 410,000 active; Potency, µM (top dose mostly 46.1 µM), hits mostly cytotoxic; AID 588856; HepG2 CAGA-GFP viability, ATP luminescence, 18 h
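HepG2 CAGA-GFP cells (1000/well, DMEM with 1% FBS) received compound, then TGF-beta at 500 pg/mL final, and were incubated 18 hours at 37 degrees C. Viability was read by CellTiter-Glo luminescence. Media-only wells were set as complete cell-killing and DMSO as no toxicity.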
TGFb SMAD3 inh – blocks TGF-b signaling | Potency, µM (highest dose often 46.1 µM), hits mostly inhibitors | HepG2 CAGA-GFP TGF-b/SMAD3 reporter, GFP fluorescence, 18 h; TGF-beta stimulated, 500 pg/mL final | 1.2% of 410,000 active; also: nearly all actives have a fitted effect of over 65% in size
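Using HEPG2 CAGA-GFP reporter cells at 1000 cells/well, we pinned test compounds, stimulated with recombinant TGF-beta (500 pg/mL final) and measured total well GFP after 18 h.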
TDP1 cell CPT – growth inhibition of DT40 Tdp1-/-;hTDP1 cells with camptothecin (screen for TDP1 inhibitors). 12% of 420,000 active. AID 686979. chicken DT40 Tdp1-/-;hTDP1 cells + 20 nM CPT, ATP luminescence, 48 h. Potency, µM (titrated, usually from 46.2 µM), hits mostly inhibitors; also: nearly all actives have a fitted effect of over 55% in size
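Chicken DT40 Tdp1-/- cells stably complemented with human TDP1 were seeded at 400 cells/well in medium containing 20 nM camptothecin, exposed to pin-transferred compounds, and grown at 37 °C for at least 48 hr. Viability was read as ATP luminescence.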
TDP1 block – inhibitors of human tyrosyl-DNA phosphodiesterase TDP1; Q9NUW8; recombinant TDP1, AlphaScreen DNA substrate cleavage; Potency, µM (titrated, usually from 130 µM), hits mostly inhibitors; 0.28% of 350,000 active; also: nearly all actives have a fitted effect of over 40% in size
Target sequence (Q9NUW8 whole entry, looked up): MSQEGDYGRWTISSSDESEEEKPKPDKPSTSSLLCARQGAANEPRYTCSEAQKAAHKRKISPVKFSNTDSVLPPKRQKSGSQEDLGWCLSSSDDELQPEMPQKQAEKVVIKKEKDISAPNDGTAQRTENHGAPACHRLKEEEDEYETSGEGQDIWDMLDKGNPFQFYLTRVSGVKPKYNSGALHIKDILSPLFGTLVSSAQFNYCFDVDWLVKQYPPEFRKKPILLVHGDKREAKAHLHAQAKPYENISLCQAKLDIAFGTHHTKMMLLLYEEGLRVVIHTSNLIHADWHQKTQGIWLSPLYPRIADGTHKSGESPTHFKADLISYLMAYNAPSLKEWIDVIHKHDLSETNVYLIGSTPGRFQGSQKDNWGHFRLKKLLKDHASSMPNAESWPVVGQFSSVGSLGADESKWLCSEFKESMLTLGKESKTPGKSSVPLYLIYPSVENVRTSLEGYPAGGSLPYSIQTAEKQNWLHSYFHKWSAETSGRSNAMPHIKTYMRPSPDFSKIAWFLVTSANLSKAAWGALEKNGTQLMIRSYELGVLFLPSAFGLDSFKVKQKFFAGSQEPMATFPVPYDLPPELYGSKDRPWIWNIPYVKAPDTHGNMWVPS
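Compounds were preincubated with Tdp1 (1 nM final) for 15 min at room temperature before substrate (15 nM final) started a 5 min reaction; beads (10 ug/ml final) were then added for 10 min before AlphaScreen detection.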
Large screens that a line does not name were inactive. Hits are enriched below; roughly 18% of the tested compounds scored in any of these assays. Unless noted, calls follow the shape of the dose curve; as a rule, active = well fitted curve in the direction sought with a large enough effect; inconclusive = small, poorly fitted or top-dose-only effect, or another doubt; inactive = no such curve, though single readings can be large; an effect the other way counts as inactive or inconclusive.

C=CCn1c(SCC(=O)NCC2CCCO2)nc2scc(-c3ccccc3)c2c1=O (stereo unspecified)	TDP1 cell noCPT inconclusive, TDP1 cell CPT 25.9µM
COc1ccc(NC(C)C(=O)Nc2cc(C(F)(F)F)ccc2N2CCOCC2)c(OC)c1 (stereo unspecified)	TDP1 cell noCPT 23µM, TGFb SMAD3 inh inconclusive, TDP1 cell CPT inconclusive
Cc1cc(Nc2cccc(F)c2)nc(NCc2ccccc2)n1	TDP1 cell noCPT 5.8µM, IL1B secr inh -102, TGFb SMAD3 inh inconclusive, TDP1 cell CPT 4.1µM
COc1ccc(C2=NOC(Cn3nc(C(=O)O)cc3-c3ccccc3)C2)cc1 (stereo unspecified)	none (no result: TDP1 block)
CC[C@H](CO)Nc1nc(Nc2cccc(Cl)c2)c2ncn(C(C)C)c2n1	TDP1 cell noCPT 9.2µM, IL1B secr inh -99, TGFb SMAD3 inh 20µM, TDP1 cell CPT 9.2µM
O=C(COc1ccc2ccc(=O)oc2c1)NCCCN1CCCC1=O	none
Nc1c(NCCN2CCCCC2)c2ccccc2oc1=O	TDP1 cell noCPT 16µM, TDP1 cell CPT 15µM
CCOc1ccccc1NC(=O)COC(=O)c1cn(CC)c2nc(C)ccc2c1=O	TDP1 cell noCPT inconclusive, TGFb SMAD3 inh inconclusive, TDP1 cell CPT 18µM (no result: IL1B secr inh)
CCOc1cc2[nH]c(=O)n(CCCC(=O)N(C)Cc3ccccc3)c(=O)c2cc1OCC	TDP1 cell noCPT inconclusive, TDP1 cell CPT inconclusive
CCS(=O)(=O)N1CCN(C(=O)c2cccc(OC)c2)CC1	none
O=C(Nc1ccncc1)c1ccc2c(c1)C(=O)N(C1CCCCC1)C2=O	TDP1 cell noCPT 23µM, TDP1 cell CPT 18µM (no result: TDP1 block)
CCCCN1C(C(=O)c2ccccc2)=C(OC(C)=O)c2ccccc2S1(=O)=O	TDP1 cell noCPT 4.6µM, TGFb SMAD3 inh inconclusive, TDP1 cell CPT 5.2µM (no result: IL1B secr inh)
CCC(=O)NC(=S)Nc1ccc(N2CCN(C(=O)c3ccc(Cl)cc3)CC2)cc1	TDP1 cell noCPT inconclusive, TGFb SMAD3 inh inconclusive, TDP1 cell CPT 20.6µM
Cc1nn(-c2ccc([N+](=O)[O-])cc2)c2c1C(c1ccc(OC(F)F)cc1)N1C(=N2)C(=O)Nc2ccccc21 (stereo unspecified)	TDP1 cell noCPT 4.6µM, IL1B secr inh inconclusive, TGFb SMAD3 inh inconclusive, TDP1 cell CPT 5.2µM
O=C(O)/C=C/C(=O)NCCc1ccccc1	none
Cc1c(C(c2ccc(C(=O)O)cc2)c2c(C)n(C)n(-c3ccccc3)c2=O)c(=O)n(-c2ccccc2)n1C	none (no result: TDP1 block)
COc1ccccc1CCNC(=O)C(=O)NCC1OCCN1C(=O)c1ccc(Cl)cc1 (stereo unspecified)	TDP1 cell CPT inconclusive
COc1ccc(/C=C/C(=O)/C=C/c2ccc(OC)cc2OC)c(OC)c1	TDP1 cell noCPT inconclusive, TDP1 cell CPT inconclusive (no result: IL1B secr inh, HepG2 viability, TGFb SMAD3 inh)
O=C(NCCc1csc(-c2cccnc2)n1)c1cccc2ccccc12	TDP1 cell noCPT 23µM, TDP1 cell CPT 16µM
COC(=O)[C@H](C)N(Cc1ccc(Cl)c(Cl)c1)S(=O)(=O)CCN1CCN(c2ccccc2)CC1	TDP1 cell noCPT 18µM, TGFb SMAD3 inh 11µM, TDP1 cell CPT inconclusive
CCC(=O)Nc1cc(C(=O)OC(C(=O)c2ccc(C)c(C)c2)c2ccccc2)ccc1C (stereo unspecified)	TDP1 cell noCPT inconclusive, IL1B secr inh -58.5, TDP1 cell CPT 18.4µM
CC1(c2ccccc2)CC(C)(C)n2c(O)c(C3=NC(=S)NC3=O)c3cccc1c32 (stereo unspecified)	TDP1 cell noCPT 23µM, TDP1 cell CPT inconclusive (no result: TDP1 block)
CCCOc1ccc(C(C)=O)cc1CSc1nc(O)cc(=O)[nH]1	TDP1 cell noCPT 9.2µM, TDP1 cell CPT 21µM
CC(=O)N1CCc2cc(S(=O)(=O)CCC(=O)N3CCN(c4ccccc4F)CC3)ccc21	TDP1 cell CPT inconclusive
O=C(CSc1nc2ccccc2o1)Nc1ccc(N2CCOCC2)c(Cl)c1	TDP1 cell noCPT inconclusive
COc1ccccc1-c1cncnc1NCc1cnc(C)cn1	TDP1 cell CPT inconclusive (no result: IL1B secr inh, HepG2 viability, TGFb SMAD3 inh, TDP1 block)
COC(=O)C1=C(C)N(Cc2ccccc2)C(=O)N[C@H]1c1cccc(C(F)(F)F)c1	TDP1 cell noCPT inconclusive, TGFb SMAD3 inh inconclusive, TDP1 cell CPT inconclusive
O=C(CNC(=O)C1COc2ccccc2O1)N/N=C/c1ccc(O)cc1O (stereo unspecified)	TDP1 cell noCPT 6.5µM, TGFb SMAD3 inh inconclusive, TDP1 cell CPT 6.5µM
O=C(CCC1N=C2c3ccccc3N=C(SCc3ccc(Cl)cc3)N2C1=O)NC1CCCCC1 (stereo unspecified)	TDP1 cell noCPT 13µM (no result: IL1B secr inh)
O=C(Nc1ccc2c(c1)OCCO2)c1oc2ccccc2c1NC(=O)C1CC1	TDP1 cell noCPT inconclusive, TDP1 cell CPT inconclusive
Cn1c(Br)nc2c1c(=O)n(CC(O)COc1ccccc1)c(=O)n2C (stereo unspecified)	TDP1 cell noCPT inconclusive
COc1cc(C)nc(OCCNC(=O)COc2ccc(Cl)cc2C)n1	TDP1 cell noCPT 21µM, TDP1 cell CPT 16µM
Cc1cccc(N2CCN(C(=O)c3ccc4nc(N5CCCCC5)sc4c3)CC2)c1C	TDP1 cell noCPT 18µM, TDP1 cell CPT 21µM (no result: TDP1 block)
CCCOc1ccc(C(O)(CCN2CCCCC2)c2ccccc2OC)cc1 (stereo unspecified)	TDP1 cell noCPT 15µM, TDP1 cell CPT 18µM (no result: TDP1 block)
COc1ccc(NS(=O)(=O)c2ccc(N3CCCC3)c(N)c2)cc1	TDP1 cell noCPT 4.6µM, TDP1 cell CPT 5.2µM (no result: TDP1 block)
CCOC(=O)C(C)N1C(=O)S/C(=C/c2ccc3c(c2)n(C)c(=O)n3C)C1=O (stereo unspecified)	TDP1 cell noCPT inconclusive, TDP1 cell CPT inconclusive
COc1cc(/C=N/NC(=O)CSc2ccccn2)ccc1OC(C)C	none (no result: IL1B secr inh)
COC(=O)C1=C[C@@H](C(=O)OC)C2C3=C(C(=O)[C@@]2(C)NC(=O)c2ccccc2)[C@H](c2ccccc2)n2c(=O)n(-c4ccccc4)c(=O)n2[C@@H]3C1 (stereo partly specified)	none (no result: TDP1 cell noCPT, IL1B secr inh, TDP1 cell CPT)
